From PubChem BioAssay (Tox21)
Results filed as inconclusive are left out. Where a call stands in place of a potency, no number is given. Active and inactive are the calls of the source. Calls follow the shape of the dose curve; as a rule, active = well fitted cell-killing curve with a large enough effect in the repeat runs; inconclusive = weak or mixed curves, or effect the other way; inactive = flat fitted curve, though single readings scatter.
Potency is read from the fitted curve at half-maximal effect.

Test: qHTS RealTime-Glo MT Cell Viability Assay in HEK293 cells - 16 hour (AID 1224872); also: nearly all actives have a fitted effect of over 50% in size; as to activity change, negative = cytotoxicity: top concentration of the series differs between compounds
Settings: RealTime-Glo luminescence; series mostly up to 76.8 µM
Text: National Center for Advancing Translational Sciences [NCATS]
NIH Chemical Genomics Center [NCGC]
U.S. Environmental Protection Agency [EPA]
National Institutes of Environmental Health Sciences [NIEHS]
National Toxicology Program [NTP]
U.S. Food and Drug Administration [FDA]
Measure of cell viability is critical in the cell-base assay. Analysis of cell viability is necessary for the characterization of cell responses to cytotoxic drugs and environmental stress. A RealTime-Glo MT Cell Viability Assay to monitor cell viability in real time of continues cell culture during 40 hours of compound treatment was used to screen Tox21 10K library compounds in Hek293 cells. The RealTime-Glo MT Cell Viability Assay is a nonlytic, homogeneous, bioluminescent method to measure cell viability in real time using a simple, plate-based method. The assay involves adding NanoLuc luciferase and a cell-permeant prosubstrate to cells in culture. Viable cells reduce the proprietary prosubstrate to generate a substrate for NanoLuc luciferase. This substrate diffuses from cells into the surrounding culture medium, where it is rapidly used by the NanoLuc Enzyme to produce a luminescent signal. The signal correlates with the number of viable cells, making the assay well suited for cytotoxicity studies.
Tox21 Assay Protocol Summary:
The mixture of Hek293 cell suspension and reagents were dispensed at 600cells/6 ul/well in 1536-well tissue culture treated black solid bottom plates using a Multidrop dispenser. After the assay plates were incubated at a 37 C/5% CO2 incubator for 5 hours, 23 nL of compounds dissolved in DMSO, positive and negative controls was transferred to the assay plate by a pintool work station. The plates were incubated at 37 C for 40 hours. The luminescence intensity were measured at 0h, 8h, 16h, 24h, 32h and 40h time points using ViewLux plate reader during compound treatment.
With `CC1OC(=O)C(C)OC1=O` (stereo not given) the Potency was “inactive”.
For `O=C1CCCCCCCCCCCC(=O)OCCO1`, the Potency was “inactive”.
For `CCN(CC)CCOC(=O)C(Cc1cccc2ccccc12)CC1CCCO1` (stereo not given), the Potency was “inactive”.
For `CCN(CC)c1ccc(C(=C2C=CC(=[N+](CC)CC)C=C2)c2cc(S(=O)(=O)O)ccc2S(=O)(=O)[O-])cc1`, the Potency was “inactive”.
For `CCc1cc(C2=C(C(=O)O)N(c3ccccc3C(F)(F)F)S(=O)(=O)c3ccccc32)cc2c1OCO2`, the Potency was “inactive”.
In the case of `CCOc1ccc(N=Nc2ccc(/C=C/c3ccc(N=Nc4ccc(OCC)cc4)cc3S(=O)(=O)O)c(S(=O)(=O)O)c2)cc1`, the Potency is reported as “inactive”.
For `CCCCCCCCCOS(=O)(=O)O`, the Potency was “inactive”.
In the case of `CCOC(=O)C(O)c1ccccc1` (stereo not given), the Potency is reported as “inactive”.
In the case of `CCCCOC(=O)CCCCCCCC(=O)OCCCC`, the Potency is reported as “inactive”.
In the case of `CC(CSC(=O)c1ccccc1)C(=O)N1C[C@@H](Sc2ccccc2)C[C@H]1C(=O)O` (stereo not given in full), the activity change, negative = cytotoxicity is reported as -4.93% [at 15.8 µM] (inactive).
With `CN1C[C@H]2c3ccccc3Oc3ccc(Cl)cc3[C@@H]2C1` the Potency was “inactive”.
For `NCC(=O)O`, the activity change, negative = cytotoxicity was 4.48% [at 15.8 µM] (inactive).
In the case of `OCCNCc1ccccc1`, the Potency is reported as “inactive”.
For `CCCCCCCCO[C@@H]1O[C@H](CO)[C@@H](O)[C@H](O)[C@H]1O`, the Potency was “inactive”.
With `Clc1ccc2c(c1)CCc1cccnc1C2=C1CCNCC1` the Potency was “inactive”.
For `c1ccc(CNCCNCc2ccccc2)cc1`, the Potency was “inactive”.
With `CN(C)c1ccc(/C=C/c2ccc([N+](=O)[O-])cc2)cc1` the activity change, negative = cytotoxicity was -4.94% [at 6.97 µM] (inactive).
In the case of `Cc1cccc(C)c1NC(=O)CN(CC(=O)O)CC(=O)O`, the Potency is reported as “inactive”.
In the case of `Cc1ncc(CO)c(C=O)c1O`, the Potency is reported as “inactive”.
For `Brc1c2ccccc2c(Br)c2ccccc12`, the activity change, negative = cytotoxicity was 0.583% [at 6.97 µM] (inactive).
In the case of `CCOC(=O)C(=O)CCc1ccccc1`, the Potency is reported as “inactive”.
With `Nc1cc(C(=O)O)c(O)c(S(=O)(=O)O)c1` the Potency was “inactive”.
In the case of `O=C(O)C1(C(=O)Nc2ccc(Cl)cc2Cl)CC1`, the Potency is reported as “inactive”.
With `CCOC(=O)C(F)(F)F` the Potency was “inactive”.
In the case of `CCN(CC)CCNc1ccc(CNC=O)c2sc3ccc(OC)cc3c(=O)c12`, the Potency is reported as 27.5 µM (active).
For `CCCCC`, the Potency was “inactive”.
In the case of `CCOC(=O)Cc1cccc2ccccc12`, the Potency is reported as “inactive”.
For `C=C(C)C(=O)OCC`, the Potency was “inactive”.
For `CCn1cc(C(=O)O)c(=O)c2cnc(N3CCNCC3)nc21`, the Potency was “inactive”.
For `CCCn1cnc2c1c(=O)n(CCCCC(C)=O)c(=O)n2C`, the Potency was “inactive”.
For `Nc1ccccc1S(=O)(=O)c1ccccc1`, the Potency was “inactive”.
For `c1ccc(-c2ccccn2)nc1`, the Potency was “inactive”.
With `Cc1ccc(N=Nc2c(O)c(C(=O)O)cc3ccccc23)c(S(=O)(=O)O)c1` the Potency was “inactive”.
For `CC(C)CC(=O)C1C(=O)c2ccccc2C1=O`, the Potency was “inactive”.
With `O=C(OCCc1ccccc1)c1ccccc1` the Potency was “inactive”.
With `CCCCCCOC(=O)NC(=N)c1ccc(NCc2nc3cc(C(=O)N(CCC(=O)OCC)c4ccccn4)ccc3n2C)cc1` the Potency was 9.52 µM (active).
In the case of `CC1=CCCC(C)(C)C12CCC(C)O2` (stereo not given), the Potency is reported as “inactive”.
In the case of `NS(=O)(=O)c1ccc(N2CCCCS2(=O)=O)cc1`, the Potency is reported as “inactive”.
In the case of `OC[C@H]1O[C@@H](OCCc2ccc(O)cc2)[C@H](O)[C@@H](O)[C@@H]1O`, the Potency is reported as “inactive”.
With `CN(C)CCN(Cc1ccccc1)c1ccccn1` the Potency was “inactive”.
